PubChem BioAssay (Tox21)
Results filed as inconclusive are left out. Active and inactive are the calls of the source. Unless noted, calls come from the whole dose curve; as a rule, active = well fitted curve in the direction sought with a large enough effect in the repeat runs; inconclusive = weak or mixed curves; inactive = no such curve, though single readings can be large; an effect the other way counts as inactive or inconclusive.

Assays:
[1] = qHTS assay to identify small molecule agonists of the androgen receptor (AR) signaling pathway in the presence of an antagonist - cell viability counter screen (AID 1259379);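 note: MDA-kb2 human breast cancer cells carrying an MMTV luciferase reporter; series mostly up to about 92 µM; nearly all actives have a fitted effect of over 25% in size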
How it was run: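 Each compound was tested at 15 concentrations on MDA-kb2 cells in the presence of 3.0uM nilutamide. Viability was measured by CellTiter-Fluor fluorescence after a 16 hr incubation at 37C in a CO2-free atmosphere.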

[2] = qHTS assay to identify small molecule agonists of the estrogen receptor beta (ER-beta) signaling pathway - cell viability counter screen (AID 1259380); note: nearly all actives have a fitted effect of over 30% in size
How it was run: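 Compounds dissolved in DMSO were pin-transferred onto ER-beta-UAS-bla HEK293T cells that had settled 6 hr, and exposure ran 16 hr at 37C. Following the reporter read, CellTiter-Glo luminescence after 30 min at room temperature indicated cytotoxicity.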

[3] = qHTS assay to identify small molecule antagonists of the estrogen receptor beta (ER-beta) signaling pathway - cell viability counter screen (AID 1259382);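 note: HEK293T cells carrying ER-beta-UAS-bla reporter stimulated with estradiol; series mostly up to about 92 µM; nearly all actives have a fitted effect of over 55% in size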
How it was run: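 CellTiter-Glo ATP luminescence measured after the LiveBLAzer read in the same wells; ER-beta-UAS-bla HEK293T cells, 16 hr compound treatment with 1nM 17-beta-estradiol agonist at 37C, 5% CO2.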

[4] = molecular target: Estrogen receptor (Homo sapiens) (UniProt P03372); assay: qHTS assay to identify small molecule agonists of the estrogen receptor alpha (ER-alpha) signaling pathway in the presence of an antagonist (AID 1259383; calls by dose curve; note: top concentration of the series differs between compounds; nearly all actives have a fitted effect of over 15% in size)
Sequence of Estrogen receptor (Homo sapiens) (P03372 whole entry, looked up): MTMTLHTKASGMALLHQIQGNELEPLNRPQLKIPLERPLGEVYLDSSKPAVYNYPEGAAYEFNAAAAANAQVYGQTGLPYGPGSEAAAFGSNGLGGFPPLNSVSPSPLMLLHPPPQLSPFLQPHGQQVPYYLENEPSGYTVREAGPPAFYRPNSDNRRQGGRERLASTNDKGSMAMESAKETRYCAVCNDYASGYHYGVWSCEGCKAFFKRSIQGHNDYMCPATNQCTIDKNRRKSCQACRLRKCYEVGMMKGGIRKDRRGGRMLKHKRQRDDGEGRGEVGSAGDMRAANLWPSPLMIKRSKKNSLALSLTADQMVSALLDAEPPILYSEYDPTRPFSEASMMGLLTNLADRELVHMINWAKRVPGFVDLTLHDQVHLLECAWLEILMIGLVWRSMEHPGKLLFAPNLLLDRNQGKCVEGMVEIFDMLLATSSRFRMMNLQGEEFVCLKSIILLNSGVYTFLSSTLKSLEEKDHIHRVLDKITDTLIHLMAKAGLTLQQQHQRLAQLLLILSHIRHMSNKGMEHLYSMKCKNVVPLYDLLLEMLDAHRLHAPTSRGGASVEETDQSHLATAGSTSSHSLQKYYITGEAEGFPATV
How it was run: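 Luminescent ERE-luciferase reporter, VM7Luc4E2 cells (endogenous ER-alpha); 10.0nM ICI-182,780 final; 15-point compound titration; 22hr at 37C; ONE-Glo, 30min RT.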

[5] = molecular target: Progesterone receptor (Homo sapiens) (UniProt P06401); assay: qHTS assay to identify small molecule agonists of the progesterone receptor (PR) signaling pathway (AID 1346784; calls by dose curve; note: nearly all actives have a fitted effect of over 30% in size)
Sequence of Progesterone receptor (Homo sapiens) (P06401 whole entry, looked up): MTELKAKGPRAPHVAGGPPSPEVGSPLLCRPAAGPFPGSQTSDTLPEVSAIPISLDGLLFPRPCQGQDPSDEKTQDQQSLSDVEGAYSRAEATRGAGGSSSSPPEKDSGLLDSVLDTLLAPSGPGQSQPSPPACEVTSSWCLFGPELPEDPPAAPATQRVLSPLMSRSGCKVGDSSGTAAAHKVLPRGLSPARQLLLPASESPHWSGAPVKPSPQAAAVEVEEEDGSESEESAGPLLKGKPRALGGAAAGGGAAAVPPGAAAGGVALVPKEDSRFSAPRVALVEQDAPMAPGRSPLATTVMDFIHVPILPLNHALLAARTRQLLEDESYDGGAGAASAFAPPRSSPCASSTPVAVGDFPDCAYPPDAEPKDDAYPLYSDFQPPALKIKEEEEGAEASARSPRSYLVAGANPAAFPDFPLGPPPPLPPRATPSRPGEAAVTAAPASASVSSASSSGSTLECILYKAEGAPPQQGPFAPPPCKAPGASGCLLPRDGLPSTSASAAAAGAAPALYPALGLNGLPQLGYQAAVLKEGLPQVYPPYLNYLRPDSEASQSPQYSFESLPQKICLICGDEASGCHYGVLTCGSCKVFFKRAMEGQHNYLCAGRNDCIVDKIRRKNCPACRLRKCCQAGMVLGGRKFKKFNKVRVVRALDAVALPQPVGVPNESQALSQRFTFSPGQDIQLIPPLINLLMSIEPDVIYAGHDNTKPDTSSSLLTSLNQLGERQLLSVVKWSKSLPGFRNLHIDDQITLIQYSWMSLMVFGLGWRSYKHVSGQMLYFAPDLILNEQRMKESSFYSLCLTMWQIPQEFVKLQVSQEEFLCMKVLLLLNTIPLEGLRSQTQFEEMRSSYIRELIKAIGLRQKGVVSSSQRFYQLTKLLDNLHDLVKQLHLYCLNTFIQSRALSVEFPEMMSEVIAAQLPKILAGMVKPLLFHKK
How it was run: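 Agonist qHTS: compounds pinned onto 3,000 PR-UAS-bla HEK 293T cells per well in charcoal-stripped serum medium, 16hr at 37C, then beta-lactamase activity measured by LiveBLAzer FRET fluorescence after 2 hours at room temperature.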

[6] = molecular target: Progesterone receptor (Homo sapiens) (UniProt P06401); assay: qHTS assay to identify small molecule antagonists of the progesterone receptor (PR) signaling pathway (AID 1346795; active = well fitted inhibition curve with a large enough effect in the signal ratio in the repeat runs, not every such curve was filed as active; the % refers to the signal ratio)
How it was run: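 Antagonist mode with agonist R5020 at 1 nM final and 16 hr incubation at 37C. Reporter was beta-lactamase driven by UAS in HEK293T (PR-UAS-bla), 2% charcoal-stripped serum; signal from LiveBLAzer FRET substrate, 2 hr at room temperature.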

[7] = qHTS assay to identify small molecule antagonists of the progesterone receptor (PR) signaling pathway - cell viability counter screen (AID 1346798); note: series mostly up to about 92 µM; nearly all actives have a fitted effect of over 50% in size
How it was run: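 Cytotoxicity read as CellTiter-Glo luminescence (30 min, room temperature) in the same wells as the beta-lactamase readout. HEK293T PR-UAS-bla cells in charcoal-stripped 2% FBS received compound and R5020, then 16 h at 37C, 5% CO2.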

[8] = qHTS assay to identify small molecule agonists of the progesterone receptor (PR) signaling pathway - cell viability counter screen (AID 1346799; calls by dose curve; note: nearly all actives have a fitted effect of over 45% in size)
How it was run: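 Cytotoxicity measured by CellTiter-Glo luminescence (30 min, RT) in the same wells as the PR beta-lactamase agonist read. Those HEK293T cells had 16 h compound treatment at 37 C in 2% charcoal-stripped FBS medium.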

[9] = qHTS assay to identify small molecule antagonists of the TGF-beta/Smad signaling pathway - cell viability counter screen (AID 1346824); note: nearly all actives have a fitted effect of over 50% in size
How it was run: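 SBE-bla HEK 293T cells were plated overnight at 37 C, then given compounds in DMSO plus TGF-beta1 (added as 0.25 ng/mL solution) for 5 hr. After the bla read, CellTiter-Glo was added to the same wells and luminescence read after 30 min at room temperature.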

[10] = qHTS assay to identify small molecule agonists of the TGF-beta/Smad signaling pathway - cell viability counter screen (AID 1346829); note: top concentration of the series differs between compounds; nearly all actives have a fitted effect of over 45% in size
How it was run: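 Luminescence from CellTiter-Glo, read after a 30 min room-temperature incubation, gives cell viability of SBE-bla HEK 293T cells treated 5 hr with compounds at 37 C.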

[11] = qHTS assay to identify small molecule agonists of the TGF-beta/Smad signaling pathway (AID 1346859; active = well fitted activation curve with a large enough effect in the signal ratio in the repeat runs, not every such curve was filed as active; the % refers to the signal ratio; note: series mostly up to about 77 µM)
How it was run: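 Fluorescence (ex 405 nm; em 460 and 530 nm) was read 2 h after LiveBLAzer FRET substrate at RT. The preceding compound treatment of overnight-plated SBE-bla HEK293T cells lasted 5 h at 37 C.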

[12] = molecular target: Thyrotropin-releasing hormone receptor (Homo sapiens) (UniProt P34981); assay: qHTS assay to identify small molecule antagonists of the thyrotropin-releasing hormone receptor (TRHR) signaling pathway (AID 1346877; active = well fitted inhibition curve with a large enough effect in the repeat runs, not every such curve was filed as active; note: series mostly up to about 51 µM)
Sequence of Thyrotropin-releasing hormone receptor (Homo sapiens) (P34981 whole entry, looked up): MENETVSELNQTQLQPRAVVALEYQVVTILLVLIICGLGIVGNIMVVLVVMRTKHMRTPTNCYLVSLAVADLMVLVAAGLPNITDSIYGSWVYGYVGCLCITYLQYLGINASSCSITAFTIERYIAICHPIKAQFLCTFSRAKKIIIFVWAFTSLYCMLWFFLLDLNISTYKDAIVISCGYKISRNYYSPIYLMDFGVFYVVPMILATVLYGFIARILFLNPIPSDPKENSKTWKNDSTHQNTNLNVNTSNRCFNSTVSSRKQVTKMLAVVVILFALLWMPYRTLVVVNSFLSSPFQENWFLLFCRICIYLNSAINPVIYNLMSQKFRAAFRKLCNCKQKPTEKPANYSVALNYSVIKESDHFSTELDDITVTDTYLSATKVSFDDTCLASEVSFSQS
How it was run: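 Calcium signal in dye-loaded TRHR/HEK293 cells; compounds added 5 min before TRH (1 nM final); fluorescence monitored 3 min at 1 s steps.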

[13] = molecular target: Thyrotropin-releasing hormone receptor (Homo sapiens) (UniProt P34981); assay: qHTS assay to identify small molecule agonists of the thyrotropin-releasing hormone receptor (TRHR) signaling pathway (AID 1346891; calls by dose curve; note: series mostly up to about 58 µM)
How it was run: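 Agonist-mode intracellular calcium readout: kinetic fluorescence over 3 min at 1 s intervals after compound addition to TRHR-HEK293 cells (18 h seeded, 2 h dye-loaded at 37 C). Fifteen concentrations, triplicates.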

[14] = qHTS assay to identify small molecule agonists or antagonists of the thyroid stimulating hormone receptor (TSHR) signaling pathway - wild type cell line counter screen (AID 1259384; calls by dose curve)
How it was run: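 Wild-type HEK293 cells were plated 18 h at 37 C/5% CO2, pin-dosed with compound plus Ro20-1724 medium, held 30 min at room temperature, then given cAMP-d2 and anti-cAMP-cryptate; fluorescence was read after 1 h. Fifteen concentrations, triplicate.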

[15] = molecular target: Thyrotropin receptor (Homo sapiens) (UniProt P16473); assay: qHTS assay to identify small molecule antagonists of the thyroid stimulating hormone receptor (TSHR) signaling pathway (AID 1259385; calls by dose curve; note: nearly all actives have a fitted effect of over 20% in size)
Sequence of Thyrotropin receptor (Homo sapiens) (P16473 whole entry, looked up): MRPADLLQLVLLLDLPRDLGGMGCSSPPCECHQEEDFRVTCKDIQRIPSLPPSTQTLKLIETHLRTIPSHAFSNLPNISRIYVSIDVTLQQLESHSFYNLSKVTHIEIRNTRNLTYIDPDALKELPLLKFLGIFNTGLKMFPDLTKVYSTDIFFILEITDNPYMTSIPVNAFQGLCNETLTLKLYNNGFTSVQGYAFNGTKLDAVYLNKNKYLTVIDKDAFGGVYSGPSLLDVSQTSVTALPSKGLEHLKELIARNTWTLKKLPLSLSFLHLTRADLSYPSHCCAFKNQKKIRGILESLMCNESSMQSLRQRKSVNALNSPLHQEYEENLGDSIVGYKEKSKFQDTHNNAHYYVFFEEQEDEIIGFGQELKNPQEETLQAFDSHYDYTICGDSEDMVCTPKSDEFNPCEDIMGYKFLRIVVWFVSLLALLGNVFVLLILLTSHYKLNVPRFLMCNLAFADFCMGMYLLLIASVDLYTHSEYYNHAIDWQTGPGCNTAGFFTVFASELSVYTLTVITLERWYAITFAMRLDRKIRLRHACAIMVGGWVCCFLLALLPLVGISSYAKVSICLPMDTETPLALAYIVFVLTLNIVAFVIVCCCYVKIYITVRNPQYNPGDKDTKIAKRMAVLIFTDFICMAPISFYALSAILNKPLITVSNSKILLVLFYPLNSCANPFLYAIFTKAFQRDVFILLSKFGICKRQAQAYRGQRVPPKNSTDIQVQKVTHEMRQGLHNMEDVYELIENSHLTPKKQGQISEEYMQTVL
How it was run: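 TSHR-HEK293 cells were plated and held 18 h at 37C/5% CO2, then given compound plus Ro20-1724 and stimulated with TSH at 1.5 ng/mL final. After 30 min at room temperature, cAMP was detected with cAMP-d2/anti-cAMP-cryptate (1 h) by fluorescence.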

[16] = qHTS assay to identify small molecule agonists of the estrogen receptor alpha (ER-alpha) signaling pathway in the presence of an antagonist - cell viability counter screen (AID 1259386);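 note: series mostly up to about 92 µM; cells exposed to compounds for 22 h at 37 °C before the viability read; nearly all actives have a fitted effect of over 30% in size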
How it was run: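 Using estrogen-depleted VM7Luc4E2 cells, the 15-concentration compound series was applied together with 10.0nM ICI-182,780 and incubated 22hr at 37C/5% CO2. Cell viability was then scored by CellTiter-Fluor.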

[17] = molecular target: Estrogen receptor beta (Homo sapiens) (UniProt Q92731); assay: qHTS assay to identify small molecule agonists of the estrogen receptor beta (ER-beta) signaling pathway (AID 1259377; active = well fitted activation curve with a large enough effect in the signal ratio in the repeat runs, not every such curve was filed as active; the % refers to the signal ratio)
Sequence of Estrogen receptor beta (Homo sapiens) (Q92731 whole entry, looked up): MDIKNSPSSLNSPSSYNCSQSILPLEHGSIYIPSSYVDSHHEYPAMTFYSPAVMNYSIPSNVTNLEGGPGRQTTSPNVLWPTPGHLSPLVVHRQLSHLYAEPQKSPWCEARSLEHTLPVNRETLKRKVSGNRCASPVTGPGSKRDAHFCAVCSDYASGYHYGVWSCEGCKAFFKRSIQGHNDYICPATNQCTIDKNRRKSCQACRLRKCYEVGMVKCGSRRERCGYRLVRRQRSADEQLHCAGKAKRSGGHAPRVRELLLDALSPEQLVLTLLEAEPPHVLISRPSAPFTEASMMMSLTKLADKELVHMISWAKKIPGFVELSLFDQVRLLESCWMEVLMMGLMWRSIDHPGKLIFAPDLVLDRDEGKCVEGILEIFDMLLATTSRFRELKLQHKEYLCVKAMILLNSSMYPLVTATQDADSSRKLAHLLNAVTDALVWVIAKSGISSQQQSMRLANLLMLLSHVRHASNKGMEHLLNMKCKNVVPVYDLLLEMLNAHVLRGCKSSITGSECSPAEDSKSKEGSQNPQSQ
How it was run: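 Ratiometric beta-lactamase FRET read-out came after 2 h substrate loading at room temperature. It followed 16 h compound treatment at 37C of GripTite HEK293T cells carrying a UAS-bla reporter, plated in 2% charcoal-stripped FBS medium.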

[18] = molecular target: Androgen receptor (Homo sapiens) (UniProt P10275); assay: qHTS assay to identify small molecule agonists of the androgen receptor (AR) signaling pathway in the presence of an antagonist (AID 1259381; calls by dose curve; note: nearly all actives have a fitted effect of over 15% in size)
Sequence of Androgen receptor (Homo sapiens) (P10275 whole entry, looked up): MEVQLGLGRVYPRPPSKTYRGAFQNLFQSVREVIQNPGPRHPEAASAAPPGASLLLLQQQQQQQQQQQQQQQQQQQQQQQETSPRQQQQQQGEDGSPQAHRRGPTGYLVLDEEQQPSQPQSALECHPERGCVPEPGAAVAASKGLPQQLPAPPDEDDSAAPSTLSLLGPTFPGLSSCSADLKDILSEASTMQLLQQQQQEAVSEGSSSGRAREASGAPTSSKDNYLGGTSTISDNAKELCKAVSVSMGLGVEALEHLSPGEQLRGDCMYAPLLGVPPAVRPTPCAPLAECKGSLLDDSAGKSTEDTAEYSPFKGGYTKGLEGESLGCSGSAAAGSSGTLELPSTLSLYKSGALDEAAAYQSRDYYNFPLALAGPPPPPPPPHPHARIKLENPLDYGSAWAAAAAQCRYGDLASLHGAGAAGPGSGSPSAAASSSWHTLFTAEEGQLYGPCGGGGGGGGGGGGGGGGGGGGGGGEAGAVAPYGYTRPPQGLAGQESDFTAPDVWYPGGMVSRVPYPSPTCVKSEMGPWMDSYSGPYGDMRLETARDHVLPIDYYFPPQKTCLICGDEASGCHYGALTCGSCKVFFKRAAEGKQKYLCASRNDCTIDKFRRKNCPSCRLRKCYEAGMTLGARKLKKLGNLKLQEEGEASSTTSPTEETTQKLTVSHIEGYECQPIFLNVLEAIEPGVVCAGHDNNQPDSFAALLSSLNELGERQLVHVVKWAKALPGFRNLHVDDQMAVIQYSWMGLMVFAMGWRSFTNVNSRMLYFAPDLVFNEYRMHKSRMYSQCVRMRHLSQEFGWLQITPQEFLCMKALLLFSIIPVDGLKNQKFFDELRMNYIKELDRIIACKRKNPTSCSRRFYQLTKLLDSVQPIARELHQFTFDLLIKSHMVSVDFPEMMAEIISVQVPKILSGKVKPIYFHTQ
How it was run: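 Plated MDA-kb2 cells (3,000/well) were pre-incubated 5hr, given nilutamide (3.0uM final) or buffer, then dosed with compounds in DMSO at 15 concentrations. Luciferase activity was quantified by luminescence after 16hr at 37C.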

Measured: Potency

CCC[N+](CCC)(CCC)CCC
not listed: [14] | [15] | [16] | [17] | [18]
inactive: all other assays above

O=C1NC(=O)C(=O)C(=O)N1
not listed: [5] | [12] | [13] | [17] | [18]
inactive: all other assays above

COC1CC(=C(c2cccs2)c2cccs2)C[N+](C)(C)C1 (stereo not given)
not listed: [1] | [17] | [18]
inactive: all other assays above

C1CS1
not listed: [5] | [16] | [17] | [18]
inactive: all other assays above

Nc1cc(Cl)cc(C(=O)O)c1Cl
not listed: [4] | [14] | [15] | [18]
inactive: all other assays above

CCCC[N+]1(C)[C@@H]2CC(OC(=O)[C@H](CO)c3ccccc3)C[C@H]1[C@@H]1O[C@@H]12 (stereo not given in full)
not listed: [17] | [18]
inactive: all other assays above

CCOP(=S)(S)OCC
not listed: [6] | [16] | [17]
inactive: all other assays above

CN1CC[C@]23c4c5ccc(O)c4O[C@H]2[C@@H](O)C=C[C@H]3[C@H]1C5
not listed: [4] | [14] | [17]
inactive: all other assays above
